# Source: PubChem BioAssay (Broad Institute)
# Shown are actives, neighbours in structure and some others; about 3.1% of the full set was active somewhere.
# Statin myotox sup = protects C2C12 myotubes from simvastatin toxicity | ATP luminescence, 48 h; scaled: DMSO 0, geranylgeraniol control 100 | AID 602340 | 0.78% of 330,000 active | rescue of ATP level, % at 7.49 µM;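 active = mean ATP rescue above about 67%, or every replicate alone reaching that limit, limit read from the data, passing the limit was not always enough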;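 also: myotubes were challenged with 10 µM simvastatin during compound exposure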
# miR122 inh = inhibitors of miR-122 in Huh7 cells; activation (reporter increase), % at 12.5 µM; Huh7 miR-122 Renilla luciferase sensor, 48 h; neutral wells = 0, positive control = 100; 0.3% of 340,000 active;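 active = mean replicate activation score at least 90 and every replicate individually at or above 90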;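 also: higher luciferase means less miR-122 activity so hits act as miR-122 inhibitors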
# GSIS activator = GLuc luminescence reporter in INS-1E cells, primary screen for activators of glucose-dependent secretion of insulin; INS-1E GLuc reporter insulin secretion, 2-3 h; activation, % at 16.6 µM; 0.61% of 370,000 active;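 active = lowest replicate activation of at least 40%, so every replicate reaches that level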;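 also: 0% = median of neutral control wells and 100% = median of IBMX positive control wells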
# HIV Env fusion = blocks HIV Env-driven cell-cell fusion; inhibition, % at 12.3 µM; HeLa-JRFL Env/CEM21 cell fusion, luciferase; 1.1% of 360,000 active;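 active = mean replicate inhibition score of at least 50 and every replicate individually at or above 50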;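 also: 0% = plate neutral controls and 100% = maraviroc near 300 nM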
# PAX8 inh HTS = inhibitors of PAX8 transcriptional activity in RMG-I cells; RMG-I TPO-luciferase reporter, SteadyGlo, 24 h; inhibition, % at 12.6 µM; 1.2% of 360,000 active;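 active = mean replicate inhibition at least 60% with every replicate also reaching 60%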;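 also: luciferase light reporting Pax8 driven TPO promoter activity; plate controls were median of neutral control wells for no effect and mitoxantrone controls for full effect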
# EWS-Fli inh = EWS/Fli transcriptional activity inhibition; A673 NR0B1-luciferase reporter, viability-normalised; inhibition, % at 12.6 µM; 0.67% of 350,000 active;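 active = mean inhibition of at least 50% after viability correction, with every replicate also passing that limit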;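 also: firefly luciferase signal divided by Alamar Blue viability fluorescence both relative to DMSO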
# Active calls of the source: *; · = no result given; [ ] = another dose, or the depositor's remark.
SMILES,Statin myotox sup,miR122 inh,GSIS activator,HIV Env fusion,PAX8 inh HTS,EWS-Fli inh
O=C(Cc1ccc(Cl)cc1)NCCS(=O)(=O)N1CCN(c2ccccc2F)CC1,-7,·,-8,-11,24,25
Cc1ccc(S(=O)(=O)Nc2ccc3ccccc3c2)cc1,0,118*,-7,-15,22,10
COc1ccc2c3c(n(C)c2c1)[C@H](CO)N(C(=O)Nc1ccc(F)cc1)CC31CCN(C(=O)c2ccccc2F)CC1,·,·,-2,·,·,-5
COc1cc(NC(=O)[C@H]2CSCN2C(=O)[C@@H]2CCC(=O)N2)cc(OC)c1OC,-1,-1,11,-2,2,-1
Cc1ccc(SCCNC(=O)c2ccccc2)cc1,-21,0,·,-68,3,·
C[C@@H]1CN([C@@H](C)CO)C(=O)Cc2cc(NC(=O)Cc3ccccc3)ccc2O[C@@H]1CN(C)Cc1ccc(C(F)(F)F)cc1,15,-8[16.7 µM],-41,-4[16.7 µM],27,·
O=C(NCCNC(=O)c1cccc(O)c1)c1cccc(O)c1,2,·,0,2,5,2
C[C@H]1CN([C@@H](C)CO)C(=O)Cc2cc(NC(=O)Nc3cccc4ccccc34)ccc2O[C@H]1CN(C)S(=O)(=O)c1ccccc1,-38,-17[16.7 µM],1,71*[16.7 µM],37,8
C[C@@H]1CN([C@H](C)CO)C(=O)c2cc(NS(=O)(=O)c3ccccc3)ccc2O[C@@H](C)CCCCO[C@H]1CN(C)C(=O)c1ccccc1,·,·,-4,·,6,-9
COc1ccc(NC(=O)N(C)C[C@H]2OCCCC[C@@H](C)Oc3ccc(NC(=O)Nc4ccc(C(F)(F)F)cc4)cc3C(=O)N([C@@H](C)CO)C[C@@H]2C)cc1,-15,6[16.7 µM],19,23[16.7 µM],77*,7
COc1ccc(Cc2c(-c3ccco3)nc3c(C)cc(Br)cn23)c(C)c1,-72,-2,·,73*,48,13
C[C@H](CO)N1C[C@H](C)[C@H](CN(C)C)OCCCC[C@H](C)Oc2ccc(NS(=O)(=O)c3cn(C)cn3)cc2C1=O,·,0[16.7 µM],18,10[16.7 µM],0,·
C[C@@H]1CCCCO[C@@H](CN(C)Cc2ccc(C(F)(F)F)cc2)[C@H](C)CN([C@H](C)CO)C(=O)c2cc(NC(=O)Nc3ccc4c(c3)OCO4)ccc2O1,·,-9[16.7 µM],-13,65*[16.7 µM],71*,26
Cn1nnnc1Sc1ncnc2scc(-c3ccc(C(F)(F)F)cc3)c12,-17,2,-12,-33,77*,35
C[C@@H]1CN([C@H](C)CO)C(=O)c2cc(NC(=O)Cn3cnnn3)ccc2O[C@@H]1CN(C)Cc1ccc(Cl)c(Cl)c1,31,-10[16.7 µM],6,-17[16.7 µM],-6,-6
CCn1c2ccccc2c2cc(N)ccc21,108*,3,·,·,·,·
CCOC(=O)c1cc(C)n(CCc2ccccc2)c1C,-25,3,·,·,·,·
O=C(Cn1c(=O)[nH]n(-c2ccccc2)c1=O)N1CCCc2ccccc21,86*,1,·,-28,21,·
CO[C@H]1CN(C)C(=O)c2cc(NC(=O)C3CCCC3)ccc2OC[C@H](C)N(C)C[C@H]1C,-5,-2[16.7 µM],-17,·,4,-3
COCC(=O)Nc1ccc2c(c1)OC[C@@H](C)N(Cc1cncnc1)C[C@H](C)[C@H](OC)CN(C)C2=O,·,·,20,·,·,·
Cc1ccnc2ccc(SC(F)(F)F)cc12,21,-3,15,5,87*,8
CC(=C\C(=O)O)/C(=C/c1ccc(C)o1)C(=O)O,·,-8,-7,·,76*,4
Cc1ccc(S(=O)(=O)N(C)C[C@@H]2OCCCC[C@H](C)Oc3ccc(NC(=O)Nc4ccc(F)cc4)cc3C(=O)N([C@@H](C)CO)C[C@@H]2C)cc1,·,-10[16.7 µM],-9,18[16.7 µM],36,4
C[C@@H]1CN([C@H](C)CO)C(=O)c2cccc(NC(=O)C3CCCCC3)c2O[C@H]1CN(C)S(C)(=O)=O,3,11[16.7 µM],15,23[16.7 µM],-3,-12
CC[N+](CC)(CC)CCOc1ccc(/C=C/c2ccccc2)cc1,-126,2,-1,22,96*,7
